Columns and labels:
Test in all cases: DAPPL (digital affinity profiling via proximity ligation, sequencing); 10 mM Tris-HCl pH 7.5, 50 mM NaCl, 1 mM DTT, 4% glycerol, room temperature, 30 min; GST-TFs on glutathione beads, 16-mer random dsDNA library, 0.1% formaldehyde crosslink after washing; high values mean tight binding
[1] = target: T1, FEV (Homo sapiens, UniProt Q99581 1-238); conditions: protein: recombinant; tags: N-terminal GST; dsDNA, one strand shown
T1 sequence: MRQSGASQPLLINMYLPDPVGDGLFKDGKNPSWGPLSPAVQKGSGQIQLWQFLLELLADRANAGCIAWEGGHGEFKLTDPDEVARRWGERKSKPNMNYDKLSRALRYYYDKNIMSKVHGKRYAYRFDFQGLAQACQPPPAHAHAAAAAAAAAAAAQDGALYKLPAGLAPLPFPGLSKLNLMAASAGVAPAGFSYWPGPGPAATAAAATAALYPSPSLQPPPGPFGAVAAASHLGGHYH
How it was run: (§1)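 Yeast served to express human transcription factors as GST fusions, which were then captured on glutathione beads and labelled with DNA barcodes. Pooled with a tag-only sample, they were incubated with 200 nmole of a 16-mer random double-stranded DNA library for 30 min at room temperature in Tris/NaCl/DTT/glycerol buffer, washed, crosslinked with 0.1% formaldehyde, ligated by proximity, amplified by PCR and sequenced. Dividing each hexamer's read frequency for a factor by its frequency for the tag-only sample gives the binding signal.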

[2] = target: ETV5 (Homo sapiens, UniProt P41161 1-510); conditions: protein: recombinant; tags: N-terminal GST; dsDNA, one strand shown
Sequence of ETV5 (P41161 whole entry): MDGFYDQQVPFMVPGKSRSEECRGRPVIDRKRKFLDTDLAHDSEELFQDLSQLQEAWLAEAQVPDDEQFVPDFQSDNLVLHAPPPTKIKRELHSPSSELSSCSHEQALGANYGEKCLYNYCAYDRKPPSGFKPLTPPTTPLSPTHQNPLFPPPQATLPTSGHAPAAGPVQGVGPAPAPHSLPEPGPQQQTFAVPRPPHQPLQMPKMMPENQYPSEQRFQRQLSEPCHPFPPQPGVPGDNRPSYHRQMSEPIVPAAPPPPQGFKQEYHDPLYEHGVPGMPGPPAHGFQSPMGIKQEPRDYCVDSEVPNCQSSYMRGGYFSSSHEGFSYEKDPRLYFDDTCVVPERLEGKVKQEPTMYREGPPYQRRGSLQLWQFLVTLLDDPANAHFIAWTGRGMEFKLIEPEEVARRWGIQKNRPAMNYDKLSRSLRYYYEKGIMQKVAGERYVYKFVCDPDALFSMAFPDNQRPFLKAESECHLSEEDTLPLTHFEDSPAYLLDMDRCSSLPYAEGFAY
How it was run: as §1

[3] = target: HSF1 (Homo sapiens, UniProt Q00613 1-529); conditions: protein: recombinant; tags: N-terminal GST; chain copies: 3; dsDNA, one strand shown
Sequence of HSF1 (Q00613 whole entry): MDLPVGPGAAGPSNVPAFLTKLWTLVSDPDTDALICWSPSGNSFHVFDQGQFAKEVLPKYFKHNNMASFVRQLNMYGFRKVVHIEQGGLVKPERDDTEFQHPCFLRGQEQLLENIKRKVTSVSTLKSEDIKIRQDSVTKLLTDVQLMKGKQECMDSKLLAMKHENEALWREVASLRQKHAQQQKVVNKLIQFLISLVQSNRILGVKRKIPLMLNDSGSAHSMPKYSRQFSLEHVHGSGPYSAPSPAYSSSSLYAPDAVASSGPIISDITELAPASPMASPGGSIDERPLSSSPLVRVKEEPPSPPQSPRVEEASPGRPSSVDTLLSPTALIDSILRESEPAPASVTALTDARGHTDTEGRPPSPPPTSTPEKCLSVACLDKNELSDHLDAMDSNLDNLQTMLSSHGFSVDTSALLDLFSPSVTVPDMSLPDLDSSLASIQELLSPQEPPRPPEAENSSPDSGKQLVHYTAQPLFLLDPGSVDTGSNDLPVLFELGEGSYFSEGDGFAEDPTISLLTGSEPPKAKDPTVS
How it was run: as §1

[4] = target: T2, SPIC (Homo sapiens, UniProt Q8N5J4 1-248); conditions: protein: recombinant; tags: N-terminal GST; dsDNA, one strand shown
T2 sequence: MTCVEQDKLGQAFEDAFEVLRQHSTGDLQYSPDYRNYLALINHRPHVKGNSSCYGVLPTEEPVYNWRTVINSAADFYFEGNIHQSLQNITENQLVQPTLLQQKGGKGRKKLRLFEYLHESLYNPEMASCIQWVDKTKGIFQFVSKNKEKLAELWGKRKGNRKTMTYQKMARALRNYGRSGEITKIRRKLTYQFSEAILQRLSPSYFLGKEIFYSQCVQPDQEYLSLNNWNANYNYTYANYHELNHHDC
How it was run: as §1

[5] = target: ELF4 (Homo sapiens, UniProt Q99607 1-663); conditions: protein: recombinant; tags: N-terminal GST; dsDNA, one strand shown
Sequence of ELF4 (Q99607 whole entry): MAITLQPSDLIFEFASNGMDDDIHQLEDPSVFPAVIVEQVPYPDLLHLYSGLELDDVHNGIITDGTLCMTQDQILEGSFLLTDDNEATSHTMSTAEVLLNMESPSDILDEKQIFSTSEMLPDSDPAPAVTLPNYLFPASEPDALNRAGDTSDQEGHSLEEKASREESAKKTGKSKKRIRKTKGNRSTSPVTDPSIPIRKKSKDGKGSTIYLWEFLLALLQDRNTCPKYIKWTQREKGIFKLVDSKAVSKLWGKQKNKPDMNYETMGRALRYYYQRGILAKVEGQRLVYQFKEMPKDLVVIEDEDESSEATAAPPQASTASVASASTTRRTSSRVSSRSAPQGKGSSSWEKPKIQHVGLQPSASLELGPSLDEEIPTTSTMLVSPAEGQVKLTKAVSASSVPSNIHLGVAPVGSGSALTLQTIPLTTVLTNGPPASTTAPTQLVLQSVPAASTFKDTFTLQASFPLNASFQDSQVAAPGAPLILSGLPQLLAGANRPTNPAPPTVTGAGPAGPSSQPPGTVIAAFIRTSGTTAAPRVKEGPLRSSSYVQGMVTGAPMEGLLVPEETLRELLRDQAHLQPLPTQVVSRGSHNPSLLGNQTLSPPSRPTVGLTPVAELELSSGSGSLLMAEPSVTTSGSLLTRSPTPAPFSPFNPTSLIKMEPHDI
How it was run: as §1

[6] = target: T3, ELK4 (Homo sapiens, UniProt P28324-2 1-405); conditions: protein: recombinant; tags: N-terminal GST; dsDNA, one strand shown
T3 sequence: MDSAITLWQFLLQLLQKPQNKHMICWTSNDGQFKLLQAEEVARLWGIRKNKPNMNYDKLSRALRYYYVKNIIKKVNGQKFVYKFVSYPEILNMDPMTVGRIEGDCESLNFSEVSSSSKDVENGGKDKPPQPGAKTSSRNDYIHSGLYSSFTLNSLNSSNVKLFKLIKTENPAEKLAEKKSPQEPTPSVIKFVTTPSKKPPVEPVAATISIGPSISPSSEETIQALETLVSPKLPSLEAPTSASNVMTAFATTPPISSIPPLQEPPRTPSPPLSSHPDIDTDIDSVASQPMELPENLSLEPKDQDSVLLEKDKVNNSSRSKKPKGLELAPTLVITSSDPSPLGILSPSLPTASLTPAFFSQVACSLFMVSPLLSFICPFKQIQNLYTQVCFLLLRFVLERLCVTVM
How it was run: as §1

[7] = target: T4, ETV2 (Homo sapiens, UniProt O00321 1-342); conditions: protein: recombinant; tags: N-terminal GST; dsDNA, one strand shown
T4 sequence: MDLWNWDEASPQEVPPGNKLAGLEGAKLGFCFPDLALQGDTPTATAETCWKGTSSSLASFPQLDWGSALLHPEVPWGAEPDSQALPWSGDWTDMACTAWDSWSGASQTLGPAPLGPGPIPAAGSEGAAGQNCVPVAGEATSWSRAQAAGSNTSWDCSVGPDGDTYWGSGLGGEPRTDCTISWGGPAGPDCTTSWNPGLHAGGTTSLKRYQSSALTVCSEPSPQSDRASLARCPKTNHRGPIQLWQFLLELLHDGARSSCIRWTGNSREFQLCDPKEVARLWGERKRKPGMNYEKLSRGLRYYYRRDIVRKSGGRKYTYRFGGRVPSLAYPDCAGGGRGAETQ
How it was run: as §1

[8] = target: T5, ELF3 (Homo sapiens, UniProt P78545 1-371); conditions: protein: recombinant; tags: N-terminal GST; dsDNA, one strand shown
T5 sequence: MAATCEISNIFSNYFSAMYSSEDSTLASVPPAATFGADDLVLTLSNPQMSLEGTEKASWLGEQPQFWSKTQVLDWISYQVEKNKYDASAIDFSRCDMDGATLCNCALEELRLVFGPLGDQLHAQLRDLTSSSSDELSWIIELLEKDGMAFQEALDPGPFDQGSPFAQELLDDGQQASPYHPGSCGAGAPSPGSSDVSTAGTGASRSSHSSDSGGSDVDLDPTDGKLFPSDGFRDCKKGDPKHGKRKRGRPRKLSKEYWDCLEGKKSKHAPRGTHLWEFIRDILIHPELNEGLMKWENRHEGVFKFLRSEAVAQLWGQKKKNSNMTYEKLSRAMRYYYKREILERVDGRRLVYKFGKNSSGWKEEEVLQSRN
How it was run: as §1

[9] = target: CRX (Homo sapiens, UniProt O43186 1-299); conditions: protein: recombinant; tags: N-terminal GST; dsDNA, one strand shown
Sequence of CRX (O43186 whole entry): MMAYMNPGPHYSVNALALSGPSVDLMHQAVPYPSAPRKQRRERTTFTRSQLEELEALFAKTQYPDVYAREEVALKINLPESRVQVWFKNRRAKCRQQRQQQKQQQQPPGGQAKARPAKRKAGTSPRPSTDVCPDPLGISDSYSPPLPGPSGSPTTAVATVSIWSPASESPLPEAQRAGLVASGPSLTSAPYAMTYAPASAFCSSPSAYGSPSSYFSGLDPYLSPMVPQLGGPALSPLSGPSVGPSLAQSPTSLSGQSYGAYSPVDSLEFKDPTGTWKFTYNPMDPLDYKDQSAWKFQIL
How it was run: as §1

[10] = target: ETV1 (Homo sapiens, UniProt P50549 1-477); conditions: protein: recombinant; tags: N-terminal GST; dsDNA, one strand shown
Sequence of ETV1 (P50549 whole entry): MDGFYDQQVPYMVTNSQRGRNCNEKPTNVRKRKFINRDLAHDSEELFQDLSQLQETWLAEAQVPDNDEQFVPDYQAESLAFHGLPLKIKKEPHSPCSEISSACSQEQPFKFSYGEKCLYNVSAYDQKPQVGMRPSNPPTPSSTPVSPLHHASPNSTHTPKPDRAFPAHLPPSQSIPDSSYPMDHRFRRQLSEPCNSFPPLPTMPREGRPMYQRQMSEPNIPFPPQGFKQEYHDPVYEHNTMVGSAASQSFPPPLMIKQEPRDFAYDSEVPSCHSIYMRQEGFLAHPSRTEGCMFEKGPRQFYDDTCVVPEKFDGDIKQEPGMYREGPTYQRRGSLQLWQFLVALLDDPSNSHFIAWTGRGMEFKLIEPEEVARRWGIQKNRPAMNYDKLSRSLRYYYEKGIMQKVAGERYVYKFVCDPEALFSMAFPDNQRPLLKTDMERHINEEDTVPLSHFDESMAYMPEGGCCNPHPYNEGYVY
How it was run: as §1

[11] = target: T6, ERF (Homo sapiens, UniProt P50548 1-548); conditions: protein: recombinant; tags: N-terminal GST; dsDNA, one strand shown
T6 sequence: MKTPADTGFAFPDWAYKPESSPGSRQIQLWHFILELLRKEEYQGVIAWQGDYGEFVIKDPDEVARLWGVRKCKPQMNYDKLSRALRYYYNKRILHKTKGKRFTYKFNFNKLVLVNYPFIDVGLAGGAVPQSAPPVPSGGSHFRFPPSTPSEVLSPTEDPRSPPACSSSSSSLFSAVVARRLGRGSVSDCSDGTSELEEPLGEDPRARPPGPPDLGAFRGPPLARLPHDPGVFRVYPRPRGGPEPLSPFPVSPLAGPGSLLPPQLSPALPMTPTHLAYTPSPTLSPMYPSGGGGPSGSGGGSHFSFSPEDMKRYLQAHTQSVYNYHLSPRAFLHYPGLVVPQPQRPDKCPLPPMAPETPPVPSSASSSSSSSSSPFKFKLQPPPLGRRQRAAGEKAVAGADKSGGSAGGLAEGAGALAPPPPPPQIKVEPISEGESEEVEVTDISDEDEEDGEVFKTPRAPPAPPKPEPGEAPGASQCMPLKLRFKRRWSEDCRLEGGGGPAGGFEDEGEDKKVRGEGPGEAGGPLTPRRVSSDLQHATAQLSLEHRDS
How it was run: as §1

[12] = target: T7, ETV3L (Homo sapiens, UniProt Q6ZN32 1-361); conditions: protein: recombinant; tags: N-terminal GST; dsDNA, one strand shown
T7 sequence: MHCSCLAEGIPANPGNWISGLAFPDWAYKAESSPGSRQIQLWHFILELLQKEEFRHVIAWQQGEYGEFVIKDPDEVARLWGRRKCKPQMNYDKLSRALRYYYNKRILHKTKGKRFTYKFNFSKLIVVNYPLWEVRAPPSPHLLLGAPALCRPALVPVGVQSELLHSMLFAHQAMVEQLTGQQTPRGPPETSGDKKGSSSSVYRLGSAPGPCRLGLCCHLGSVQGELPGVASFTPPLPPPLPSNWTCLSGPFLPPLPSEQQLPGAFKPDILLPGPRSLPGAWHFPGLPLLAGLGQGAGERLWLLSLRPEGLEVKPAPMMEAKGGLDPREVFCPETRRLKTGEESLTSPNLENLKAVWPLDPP
How it was run: as §1

[13] = target: T8, ETS2 (Homo sapiens, UniProt P15036 1-469); conditions: protein: recombinant; tags: N-terminal GST; dsDNA, one strand shown
T8 sequence: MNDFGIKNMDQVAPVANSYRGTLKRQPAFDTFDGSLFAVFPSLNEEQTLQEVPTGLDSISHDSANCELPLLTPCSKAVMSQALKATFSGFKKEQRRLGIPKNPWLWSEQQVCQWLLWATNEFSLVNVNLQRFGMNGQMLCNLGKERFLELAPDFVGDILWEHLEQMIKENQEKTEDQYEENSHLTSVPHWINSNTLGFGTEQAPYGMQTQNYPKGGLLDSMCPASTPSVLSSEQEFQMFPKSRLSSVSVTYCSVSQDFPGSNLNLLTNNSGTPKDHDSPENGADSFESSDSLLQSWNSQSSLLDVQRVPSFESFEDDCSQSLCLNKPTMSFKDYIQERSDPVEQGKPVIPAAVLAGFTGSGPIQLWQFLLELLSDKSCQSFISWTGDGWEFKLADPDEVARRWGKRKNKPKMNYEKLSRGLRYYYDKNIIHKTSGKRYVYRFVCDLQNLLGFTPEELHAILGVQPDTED
How it was run: as §1

[14] = target: T9, SPDEF (Homo sapiens, UniProt O95238 1-335); conditions: protein: recombinant; tags: N-terminal GST; dsDNA, one strand shown
T9 sequence: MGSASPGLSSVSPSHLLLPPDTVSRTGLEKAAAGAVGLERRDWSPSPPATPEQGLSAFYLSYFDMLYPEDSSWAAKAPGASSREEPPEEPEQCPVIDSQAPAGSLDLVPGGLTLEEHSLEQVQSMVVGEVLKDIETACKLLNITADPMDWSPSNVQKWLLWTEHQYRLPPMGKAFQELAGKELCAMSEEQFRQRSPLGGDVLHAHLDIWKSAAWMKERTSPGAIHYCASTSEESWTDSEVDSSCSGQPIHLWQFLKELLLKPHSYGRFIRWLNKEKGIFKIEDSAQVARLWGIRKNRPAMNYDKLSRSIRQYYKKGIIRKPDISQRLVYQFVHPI
How it was run: as §1

[15] = target: T10, ETV7 (Homo sapiens, UniProt Q9Y603 1-341); conditions: protein: recombinant; tags: N-terminal GST; dsDNA, one strand shown
T10 sequence: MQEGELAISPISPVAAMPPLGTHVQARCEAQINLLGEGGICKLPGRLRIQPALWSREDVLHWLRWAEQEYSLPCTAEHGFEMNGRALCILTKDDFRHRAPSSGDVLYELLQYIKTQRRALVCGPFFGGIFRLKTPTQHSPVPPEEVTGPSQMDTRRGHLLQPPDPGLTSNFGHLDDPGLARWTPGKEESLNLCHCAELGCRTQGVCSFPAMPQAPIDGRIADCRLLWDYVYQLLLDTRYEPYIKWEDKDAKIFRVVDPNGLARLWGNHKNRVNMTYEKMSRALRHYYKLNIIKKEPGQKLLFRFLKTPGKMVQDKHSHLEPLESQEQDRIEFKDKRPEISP
How it was run: as §1

[16] = target: T11, ELF5 (Homo sapiens, UniProt Q9UKW6-2 1-255); conditions: protein: recombinant; tags: N-terminal GST; dsDNA, one strand shown
T11 sequence: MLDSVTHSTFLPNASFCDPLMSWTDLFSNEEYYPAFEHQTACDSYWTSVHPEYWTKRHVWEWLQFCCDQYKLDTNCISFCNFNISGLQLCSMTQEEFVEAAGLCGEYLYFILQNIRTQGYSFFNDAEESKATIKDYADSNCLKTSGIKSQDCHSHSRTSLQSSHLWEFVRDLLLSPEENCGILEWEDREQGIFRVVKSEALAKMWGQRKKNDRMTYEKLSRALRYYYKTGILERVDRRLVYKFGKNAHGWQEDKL
How it was run: as §1

[17] = target: T12, ETV3 (Homo sapiens, UniProt P41162-2 1-143); conditions: protein: recombinant; tags: N-terminal GST; dsDNA, one strand shown
T12 sequence: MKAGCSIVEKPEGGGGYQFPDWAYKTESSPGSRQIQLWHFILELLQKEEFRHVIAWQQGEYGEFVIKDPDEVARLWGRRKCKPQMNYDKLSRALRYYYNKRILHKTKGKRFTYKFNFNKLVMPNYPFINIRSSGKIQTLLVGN
How it was run: as §1

[18] = target: ETV6 (Homo sapiens, UniProt P41212 1-452); conditions: protein: recombinant; tags: N-terminal GST; dsDNA, one strand shown
Sequence of ETV6 (P41212 whole entry): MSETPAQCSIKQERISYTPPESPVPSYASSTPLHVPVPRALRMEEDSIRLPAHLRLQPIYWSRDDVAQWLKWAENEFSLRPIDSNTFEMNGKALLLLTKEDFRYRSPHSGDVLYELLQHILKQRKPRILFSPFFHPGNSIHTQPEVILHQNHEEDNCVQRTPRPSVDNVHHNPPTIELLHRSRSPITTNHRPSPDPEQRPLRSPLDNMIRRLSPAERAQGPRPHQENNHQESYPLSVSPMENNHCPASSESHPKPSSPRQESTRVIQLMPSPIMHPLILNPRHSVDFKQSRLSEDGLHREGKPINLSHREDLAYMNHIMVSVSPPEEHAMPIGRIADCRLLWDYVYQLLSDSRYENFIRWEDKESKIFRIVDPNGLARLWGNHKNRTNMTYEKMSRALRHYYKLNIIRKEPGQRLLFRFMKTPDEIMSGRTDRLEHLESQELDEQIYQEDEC
How it was run: as §1

For GGGCCT, the binding signal [1] was 1.11 fold enrichment (6-mer frequency, TF over GST control), the binding signal [2] was 1.27 fold enrichment (6-mer frequency, TF over GST control) and the binding signal [3] was 1.1 fold enrichment (6-mer frequency, TF over GST control). For the same sequence, the binding signal [4] was 1.13 fold enrichment (6-mer frequency, TF over GST control), the binding signal [5] was 1.24 fold enrichment (6-mer frequency, TF over GST control) and the binding signal [6] was 1.3 fold enrichment (6-mer frequency, TF over GST control). The binding signal [7] was 1.05 fold enrichment (6-mer frequency, TF over GST control), the binding signal [8] was 1.19 fold enrichment (6-mer frequency, TF over GST control) and the binding signal [9] was 1.07 fold enrichment (6-mer frequency, TF over GST control). For the same sequence, the binding signal [10] was 1.31 fold enrichment (6-mer frequency, TF over GST control), the binding signal [11] was 1.37 fold enrichment (6-mer frequency, TF over GST control) and the binding signal [12] was 1.21 fold enrichment (6-mer frequency, TF over GST control). For the same sequence, the binding signal [13] was 1.21 fold enrichment (6-mer frequency, TF over GST control), the binding signal [14] was 1.24 fold enrichment (6-mer frequency, TF over GST control) and the binding signal [15] was 1.24 fold enrichment (6-mer frequency, TF over GST control). The binding signal [16] was 1.17 fold enrichment (6-mer frequency, TF over GST control), the binding signal [17] was 1.21 fold enrichment (6-mer frequency, TF over GST control) and the binding signal [18] was 1.21 fold enrichment (6-mer frequency, TF over GST control).

Reference: paper PMC7862700, “An all-to-all approach to the identification of sequence-specific readers for epigenetic DNA modifications on cytosine”
